Data from PubChem BioAssay AID1159580 (chemical genetic matrix, 2015).
The whole screen tested about 5,500 compounds, of which about 2,000 (36%) were called active. Roughly 18% stayed inconclusive and do not appear here. Rule as the data show it: active = normalized growth mostly below about 0.91 (no sharp cut-off); inconclusive = no clear call, values can overlap the other calls; inactive = mostly above about 0.92. The list shows a part of the results.

Experiment: chemical genetic growth profiling, strain panel (AID 1159580);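 also: tested at 20 µM; growth read once vehicle control cultures reached saturation at 30 °C; 1 = growth at the plate median or of vehicle wells; lower values mean less growth of the strain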
Details: growth OD

Measured: normalized growth

O=C1CC(c2ccccc2)Oc2ccccc21 (configuration not stated)
inactive: S. cerevisiae deletion strains, locus YBR021W, strain FUR4, active compounds read low 0.97 | S. cerevisiae deletion strains, locus YBR229C, strain ROT2, active compounds read low 0.985 | S. cerevisiae deletion strains, locus YCL029C, strain bik1, active compounds read low 0.971 | S. cerevisiae deletion strains, locus YDL035C, strain GPR1, active compounds read low 1.02 | S. cerevisiae deletion strains, locus YDL074C, strain BRE1, active compounds read low 0.989 | S. cerevisiae deletion strains, locus YDL101C, strain DUN1, active compounds read low 0.996 | S. cerevisiae deletion strains, locus YDL185W, strain tfp1, active compounds read low 0.958 | S. cerevisiae deletion strains, locus YDL192W, strain arf1, active compounds read low 0.957 | S. cerevisiae deletion strains, locus YDR101C, strain arx1, active compounds read low 0.958 | S. cerevisiae deletion strains, locus YDR162C, strain NBP2, active compounds read low 1.02 | S. cerevisiae deletion strains, locus YDR318W, strain mcm21, active compounds read low 0.954 | S. cerevisiae deletion strains, locus YDR388W, active compounds read low 0.96 | S. cerevisiae deletion strains, locus YDR502C, strain sam2, active compounds read low 0.96 | S. cerevisiae deletion strains, locus YEL061C, strain CIN8, active compounds read low 0.976 | S. cerevisiae deletion strains, locus YER110C, active compounds read low 0.963 | S. cerevisiae deletion strains, locus YER155C, strain BEM2, active compounds read low 0.982 | S. cerevisiae deletion strains, locus YER167W, strain BCK2, active compounds read low 0.989 | S. cerevisiae deletion strains, locus YGL078C, strain dbp3, active compounds read low 0.96 | S. cerevisiae deletion strains, locus YGL086W, strain mad1, active compounds read low 0.974 | S. cerevisiae deletion strains, locus YGL248W, strain PDE1, active compounds read low 0.993 | S. cerevisiae deletion strains, locus YGR135W, strain pre9, active compounds read low 0.969 | S. cerevisiae deletion strains, locus YGR229C, strain SMI1, active compounds read low 0.985 | S. cerevisiae deletion strains, locus YGR252W, strain gcn5, active compounds read low 1.03 | S. cerevisiae deletion strains, locus YHR030C, strain SLT2, active compounds read low 0.982 | S. cerevisiae deletion strains, locus YHR079C, strain IRE1 (second series), active compounds read low 0.967 | S. cerevisiae deletion strains, locus YHR094C, strain hxt1, active compounds read low 0.972 | S. cerevisiae deletion strains, locus YHR129C, strain ARP1, active compounds read low 0.983 | S. cerevisiae deletion strains, locus YHR200W, strain rpn10, active compounds read low 0.961 | S. cerevisiae deletion strains, locus YIL066C, strain RNR3, active compounds read low 1 | S. cerevisiae deletion strains, locus YIL073C, strain SPO22, active compounds read low 1.05 | S. cerevisiae deletion strains, locus YIL125W, strain kgd1, active compounds read low 0.956 | S. cerevisiae deletion strains, locus YIR030C, strain dcg1, active compounds read low 0.977 | S. cerevisiae deletion strains, locus YJL095W, strain BCK1, active compounds read low 0.932 | S. cerevisiae deletion strains, locus YJL134W, strain LCB3, active compounds read low 0.983 | S. cerevisiae deletion strains, locus YJL168C, strain set2, active compounds read low 0.958 | S. cerevisiae deletion strains, locus YJL187C, strain SWE1 (second series), active compounds read low 1.02 | S. cerevisiae deletion strains, locus YJR043C, strain POL32, active compounds read low 0.958 | S. cerevisiae deletion strains, locus YKL009W, strain mrt4, active compounds read low 1.02 | S. cerevisiae deletion strains, locus YKL068W, active compounds read low 0.966 | S. cerevisiae deletion strains, locus YKL085W, strain MDH1 (second series), active compounds read low 0.972 | S. cerevisiae deletion strains, locus YKL085W, strain MDH1, active compounds read low 0.972 | S. cerevisiae deletion strains, locus YKR001C, strain vps1, active compounds read low 0.927 | S. cerevisiae deletion strains, locus YLR039C, strain RIC1, active compounds read low 0.956 | S. cerevisiae deletion strains, locus YLR058C, strain SHM2, active compounds read low 0.992 | S. cerevisiae deletion strains, locus YLR102C, strain apc9, active compounds read low 0.961 | S. cerevisiae deletion strains, locus YLR262C, strain YPT6, active compounds read low 0.971 | S. cerevisiae deletion strains, locus YLR268W, strain sec22, active compounds read low 0.962 | S. cerevisiae deletion strains, locus YLR330W, strain CHS5, active compounds read low 0.988 | S. cerevisiae deletion strains, locus YLR342W, strain FKS1 (second series), active compounds read low 0.944 | S. cerevisiae deletion strains, locus YLR371W, strain rom2, active compounds read low 0.961 | S. cerevisiae deletion strains, locus YLR418C, strain cdc73, active compounds read low 0.894 | S. cerevisiae deletion strains, locus YML016C, strain PPZ1, active compounds read low 0.974 | S. cerevisiae deletion strains, locus YML032C, strain rad52, active compounds read low 0.949 | S. cerevisiae deletion strains, locus YML124C, strain tub3, active compounds read low 0.95 | S. cerevisiae deletion strains, locus YMR078C, strain ctf18, active compounds read low 0.955 | S. cerevisiae deletion strains, locus YMR223W, strain ubp8, active compounds read low 0.961 | S. cerevisiae deletion strains, locus YMR307W, strain GAS1, active compounds read low 1.01 | S. cerevisiae deletion strains, locus YNL067W, strain RPL9B, active compounds read low 1.03 | S. cerevisiae deletion strains, locus YNL153C, strain GIM3, active compounds read low 1.01 | S. cerevisiae deletion strains, locus YNL233W, strain BNI4, active compounds read low 0.967 | S. cerevisiae deletion strains, locus YNL250W, strain rad50, active compounds read low 0.966 | S. cerevisiae deletion strains, locus YNL271C, strain bni1, active compounds read low 0.947 | S. cerevisiae deletion strains, locus YNL298W, strain CLA4, active compounds read low 0.971 | S. cerevisiae deletion strains, locus YNL307C, strain MCK1, active compounds read low 0.943 | S. cerevisiae deletion strains, locus YNR052C, strain pop2, active compounds read low 0.971 | S. cerevisiae deletion strains, locus YOL006C, strain TOP1, active compounds read low 0.932 | S. cerevisiae deletion strains, locus YOL012C, strain htz1 1 | S. cerevisiae deletion strains, locus YOL147C, strain pex11, active compounds read low 0.942 | S. cerevisiae deletion strains, locus YOR061W, strain CKA2, active compounds read low 0.989 | S. cerevisiae deletion strains, locus YOR069W, strain VPS5, active compounds read low 0.98 | S. cerevisiae deletion strains, locus YOR136W, strain idh2, active compounds read low 0.965 | S. cerevisiae deletion strains, locus YOR144C, strain elg1, active compounds read low 0.949 | S. cerevisiae deletion strains, locus YOR184W, strain ser1, active compounds read low 0.925 | S. cerevisiae deletion strains, locus YOR316C, strain cot1, active compounds read low 0.964 | S. cerevisiae deletion strains, locus YPL055C, strain LGE1, active compounds read low 1 | S. cerevisiae deletion strains, locus YPL241C, strain CIN2, active compounds read low 0.977 | S. cerevisiae deletion strains, locus YPR119W, strain clb2, active compounds read low 0.935 | S. cerevisiae deletion strains, locus YPR141C, strain kar3, active compounds read low 0.954 | S. cerevisiae deletion strains, locus YPR163C, strain tif3, active compounds read low 0.952 | S. cerevisiae deletion strains, locus YPR167C, strain met16, active compounds read low 1.01 | S. cerevisiae deletion strains, strain wtn01, active compounds read low 0.95 | S. cerevisiae strains, strain wild type, active compounds read low 0.988
